For part of these data: Entries with a potency or affinity are not part of this list.
Legend:
Set-up in all cases: scale not given: direction of the effect not stated beside the values
[1] = biological target: Protein translocase subunit SecA (Escherichia coli (strain K12)) (UniProt P10408); assay: Assay to Identify E. coli SecA ATPase Inhibitors; format: functional; settings: 30 µM
[2] = biological target: T1, Ubiquitin-activating enzyme e1, putative (Leishmania donovani (strain BPK282A1)) (UniProt E9BSI1); assay: Leishmania donovani Ubiquitin Activating Enzyme (LdE1); format: functional; settings: 30 µM
T1 sequence (whole entry): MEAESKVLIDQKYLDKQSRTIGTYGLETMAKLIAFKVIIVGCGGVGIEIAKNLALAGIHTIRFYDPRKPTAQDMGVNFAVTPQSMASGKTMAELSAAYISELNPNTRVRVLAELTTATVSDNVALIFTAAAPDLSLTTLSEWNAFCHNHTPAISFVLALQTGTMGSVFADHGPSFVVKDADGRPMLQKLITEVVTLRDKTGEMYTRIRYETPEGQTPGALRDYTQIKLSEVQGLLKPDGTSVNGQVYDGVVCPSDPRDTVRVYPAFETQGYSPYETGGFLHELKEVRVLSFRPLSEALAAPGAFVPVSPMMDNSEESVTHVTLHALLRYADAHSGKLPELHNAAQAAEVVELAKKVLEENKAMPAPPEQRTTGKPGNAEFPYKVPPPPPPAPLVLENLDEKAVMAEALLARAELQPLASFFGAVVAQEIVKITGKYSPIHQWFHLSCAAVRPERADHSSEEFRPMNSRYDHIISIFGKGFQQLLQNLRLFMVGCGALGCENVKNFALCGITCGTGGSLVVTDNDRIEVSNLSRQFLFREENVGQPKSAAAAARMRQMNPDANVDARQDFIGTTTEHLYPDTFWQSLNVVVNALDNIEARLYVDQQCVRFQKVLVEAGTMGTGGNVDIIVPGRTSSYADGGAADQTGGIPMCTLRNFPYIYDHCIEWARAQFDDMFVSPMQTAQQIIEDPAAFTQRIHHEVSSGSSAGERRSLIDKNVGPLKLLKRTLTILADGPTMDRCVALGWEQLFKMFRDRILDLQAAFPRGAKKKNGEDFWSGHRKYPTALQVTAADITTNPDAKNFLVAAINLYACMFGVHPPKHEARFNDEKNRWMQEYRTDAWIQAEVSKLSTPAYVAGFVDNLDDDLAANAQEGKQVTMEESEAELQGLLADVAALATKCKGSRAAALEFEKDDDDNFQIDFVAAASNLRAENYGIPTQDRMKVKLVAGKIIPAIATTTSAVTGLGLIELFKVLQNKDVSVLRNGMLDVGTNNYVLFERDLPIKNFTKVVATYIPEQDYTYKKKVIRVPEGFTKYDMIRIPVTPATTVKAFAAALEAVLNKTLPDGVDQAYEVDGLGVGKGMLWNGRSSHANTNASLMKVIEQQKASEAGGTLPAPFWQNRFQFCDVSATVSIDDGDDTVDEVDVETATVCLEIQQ

[3] = biological target: AMP-activated protein kinase, AMPK (Homo sapiens) (UniProt P54646+O43741+P54619+Q9UGJ0+Q9Y478+Q13131+Q9UGI9); assay: AMP-dependent Kinase enzyme assay. An in vitro enzyme assay that detects ADP turnover that is directly proportional to AMPK activity. This uses naive AMPK that is activated during the assay with MK-8722; format: functional; settings: 30 µM
[4] = biological target: Sialic acid-binding Ig-like lectin 9 (Homo sapiens) (UniProt Q9Y336); assay: Hs-Siglec9 ALPHAscreen SOP 20170721; settings: 10 µM
Sequence of Sialic acid-binding Ig-like lectin 9 (Homo sapiens) (Q9Y336 whole entry): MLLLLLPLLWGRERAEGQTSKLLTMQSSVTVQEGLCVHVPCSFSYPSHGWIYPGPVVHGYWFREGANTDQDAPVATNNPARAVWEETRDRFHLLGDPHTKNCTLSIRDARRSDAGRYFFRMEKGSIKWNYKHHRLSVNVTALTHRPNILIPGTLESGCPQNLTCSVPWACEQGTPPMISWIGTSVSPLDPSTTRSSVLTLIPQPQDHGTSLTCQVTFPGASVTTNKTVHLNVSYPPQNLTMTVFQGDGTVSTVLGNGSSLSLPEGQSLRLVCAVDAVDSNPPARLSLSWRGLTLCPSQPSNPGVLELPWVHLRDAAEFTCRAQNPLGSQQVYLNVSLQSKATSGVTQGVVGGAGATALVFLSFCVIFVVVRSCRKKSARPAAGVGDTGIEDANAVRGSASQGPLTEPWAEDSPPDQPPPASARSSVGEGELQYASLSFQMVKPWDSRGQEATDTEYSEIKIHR

Trypanosoma cruzi = assay: Trypanosoma cruzi phosphomannomutase and mannose-1-phosphate guanylyltransferase assay; format: functional; settings: 10 µM
[5] = biological target: T2, Arginase-2, mitochondrial (Homo sapiens) (UniProt P78540); assay: in vitro enzyme assay to detect the production of urea directly proportional to the activity of Arginase II; format: functional; settings: 33.3 µM; further: in the data most compounds retested in dose-response had high values
T2 sequence (whole entry): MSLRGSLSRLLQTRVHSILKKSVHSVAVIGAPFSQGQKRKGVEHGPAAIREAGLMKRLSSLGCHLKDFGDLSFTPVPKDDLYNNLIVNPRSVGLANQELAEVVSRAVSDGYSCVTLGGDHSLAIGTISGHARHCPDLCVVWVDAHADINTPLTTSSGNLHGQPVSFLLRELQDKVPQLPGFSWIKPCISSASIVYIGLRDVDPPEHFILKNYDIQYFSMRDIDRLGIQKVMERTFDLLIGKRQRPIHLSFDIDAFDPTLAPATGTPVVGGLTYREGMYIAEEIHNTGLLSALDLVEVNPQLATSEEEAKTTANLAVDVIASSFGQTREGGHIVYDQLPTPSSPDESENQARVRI

[6] = biological target: T3, Proteasome subunit beta (Trypanosoma cruzi) (UniProt O96673); assay: Trypanosoma cruzi proteasome chymotrypsin-like activity (TcProtChymo) assay.; further: in the data most compounds retested in dose-response had high values; format: functional; settings: 9.37 µM
T3 sequence (whole entry): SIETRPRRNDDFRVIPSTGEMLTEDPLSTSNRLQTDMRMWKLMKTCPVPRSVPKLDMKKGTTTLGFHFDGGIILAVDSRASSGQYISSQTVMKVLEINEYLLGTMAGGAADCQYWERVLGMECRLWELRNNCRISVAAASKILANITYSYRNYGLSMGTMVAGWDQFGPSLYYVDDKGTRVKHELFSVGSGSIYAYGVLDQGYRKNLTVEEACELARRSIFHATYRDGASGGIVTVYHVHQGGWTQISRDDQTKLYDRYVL

Homo sapiens = species on record: Homo sapiens; assay: To identify inhibition of the IFN signalling (Jak-Stat) pathway via expression of an eGFP reporter gene under the control of an IFN-stimulated response element (ISRE) containing MxA promoter.; format: functional; settings: 30 µM
[7] = biological target: T4, Tyrosyl-tRNA synthetase, putative (Trypanosoma cruzi (strain CL Brener)) (UniProt Q4DSP6); assay: Trypanosoma cruzi tyrosyl tRNA synthetase (TcYRS) _High Tyrosine SOP; format: functional; settings: 30 µM; further: in the data most compounds retested in dose-response had high values
T4 sequence (whole entry): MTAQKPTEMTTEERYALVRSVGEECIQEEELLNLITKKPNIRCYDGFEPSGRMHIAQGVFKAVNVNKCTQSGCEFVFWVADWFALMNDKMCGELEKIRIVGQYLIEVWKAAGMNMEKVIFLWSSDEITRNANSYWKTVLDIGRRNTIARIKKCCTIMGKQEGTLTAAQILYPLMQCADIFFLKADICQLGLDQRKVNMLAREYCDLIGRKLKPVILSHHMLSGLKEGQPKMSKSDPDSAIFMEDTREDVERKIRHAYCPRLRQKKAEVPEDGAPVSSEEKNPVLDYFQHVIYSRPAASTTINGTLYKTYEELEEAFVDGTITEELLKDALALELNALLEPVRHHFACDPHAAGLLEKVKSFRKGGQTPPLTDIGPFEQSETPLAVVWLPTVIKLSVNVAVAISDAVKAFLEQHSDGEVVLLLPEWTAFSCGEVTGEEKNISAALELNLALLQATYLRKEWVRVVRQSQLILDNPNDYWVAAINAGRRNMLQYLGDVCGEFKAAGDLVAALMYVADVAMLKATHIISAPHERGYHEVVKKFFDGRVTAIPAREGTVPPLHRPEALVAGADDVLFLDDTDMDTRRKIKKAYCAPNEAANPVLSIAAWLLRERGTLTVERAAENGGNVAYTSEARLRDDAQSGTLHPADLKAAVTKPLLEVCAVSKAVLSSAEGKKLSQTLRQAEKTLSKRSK

[8] = biological target: T4, Tyrosyl-tRNA synthetase, putative (Trypanosoma cruzi (strain CL Brener)); assay: Trypanosoma cruzi tyrosyl tRNA synthetase (TcYRS) SOP; format: functional; settings: 30 µM
[9] = biological target: Chromo domain-containing protein 1 (Saccharomyces cerevisiae (strain ATCC 204508 / S288c) (Baker's yeast)) (UniProt P32657); assay: ScCHD-1 Enzyme Inhibition Assay; format: functional; settings: 30 µM; further: in the data most compounds retested in dose-response had high values
Sequence of Chromo domain-containing protein 1 (Saccharomyces cerevisiae (strain ATCC 204508 / S288c) (Baker's yeast)) (P32657 whole entry, the tested form may be a part): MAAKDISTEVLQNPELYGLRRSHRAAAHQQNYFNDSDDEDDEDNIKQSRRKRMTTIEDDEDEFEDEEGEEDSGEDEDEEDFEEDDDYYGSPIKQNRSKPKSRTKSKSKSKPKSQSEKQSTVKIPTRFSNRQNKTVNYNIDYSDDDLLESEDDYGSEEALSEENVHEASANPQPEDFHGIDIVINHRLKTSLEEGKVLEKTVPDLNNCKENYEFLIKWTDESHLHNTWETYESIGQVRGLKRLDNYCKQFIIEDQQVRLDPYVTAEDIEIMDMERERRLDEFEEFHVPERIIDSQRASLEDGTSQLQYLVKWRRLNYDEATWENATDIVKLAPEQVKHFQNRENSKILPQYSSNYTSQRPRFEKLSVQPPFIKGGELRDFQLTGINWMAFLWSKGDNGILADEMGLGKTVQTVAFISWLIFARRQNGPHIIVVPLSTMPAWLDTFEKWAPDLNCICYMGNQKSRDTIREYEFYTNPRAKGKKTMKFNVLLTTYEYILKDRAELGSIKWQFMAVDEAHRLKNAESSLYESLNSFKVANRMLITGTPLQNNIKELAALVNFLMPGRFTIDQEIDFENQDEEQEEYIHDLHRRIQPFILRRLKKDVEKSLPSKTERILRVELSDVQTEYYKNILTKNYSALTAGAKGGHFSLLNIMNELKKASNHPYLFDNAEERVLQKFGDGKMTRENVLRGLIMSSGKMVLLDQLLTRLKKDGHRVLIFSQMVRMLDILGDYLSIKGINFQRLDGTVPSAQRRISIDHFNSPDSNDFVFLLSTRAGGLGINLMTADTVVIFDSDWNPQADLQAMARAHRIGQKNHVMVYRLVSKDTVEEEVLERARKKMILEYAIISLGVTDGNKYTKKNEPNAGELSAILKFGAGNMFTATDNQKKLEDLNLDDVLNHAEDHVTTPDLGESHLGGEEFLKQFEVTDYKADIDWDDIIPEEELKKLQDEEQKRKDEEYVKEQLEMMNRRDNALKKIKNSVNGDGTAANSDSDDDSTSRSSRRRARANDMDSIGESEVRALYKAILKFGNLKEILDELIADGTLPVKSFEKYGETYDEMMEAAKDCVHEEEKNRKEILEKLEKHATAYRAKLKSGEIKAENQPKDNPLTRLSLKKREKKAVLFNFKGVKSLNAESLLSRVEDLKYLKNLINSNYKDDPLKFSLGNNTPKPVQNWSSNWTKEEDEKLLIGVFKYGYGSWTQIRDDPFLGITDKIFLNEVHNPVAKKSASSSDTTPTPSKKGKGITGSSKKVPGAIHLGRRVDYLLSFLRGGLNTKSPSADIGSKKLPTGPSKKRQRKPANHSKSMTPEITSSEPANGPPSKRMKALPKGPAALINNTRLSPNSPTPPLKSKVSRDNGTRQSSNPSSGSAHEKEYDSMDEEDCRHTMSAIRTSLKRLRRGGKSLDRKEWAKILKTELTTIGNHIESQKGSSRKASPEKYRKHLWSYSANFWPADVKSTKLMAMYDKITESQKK

Sequence of Protein translocase subunit SecA (Escherichia coli (strain K12)) (P10408 whole entry): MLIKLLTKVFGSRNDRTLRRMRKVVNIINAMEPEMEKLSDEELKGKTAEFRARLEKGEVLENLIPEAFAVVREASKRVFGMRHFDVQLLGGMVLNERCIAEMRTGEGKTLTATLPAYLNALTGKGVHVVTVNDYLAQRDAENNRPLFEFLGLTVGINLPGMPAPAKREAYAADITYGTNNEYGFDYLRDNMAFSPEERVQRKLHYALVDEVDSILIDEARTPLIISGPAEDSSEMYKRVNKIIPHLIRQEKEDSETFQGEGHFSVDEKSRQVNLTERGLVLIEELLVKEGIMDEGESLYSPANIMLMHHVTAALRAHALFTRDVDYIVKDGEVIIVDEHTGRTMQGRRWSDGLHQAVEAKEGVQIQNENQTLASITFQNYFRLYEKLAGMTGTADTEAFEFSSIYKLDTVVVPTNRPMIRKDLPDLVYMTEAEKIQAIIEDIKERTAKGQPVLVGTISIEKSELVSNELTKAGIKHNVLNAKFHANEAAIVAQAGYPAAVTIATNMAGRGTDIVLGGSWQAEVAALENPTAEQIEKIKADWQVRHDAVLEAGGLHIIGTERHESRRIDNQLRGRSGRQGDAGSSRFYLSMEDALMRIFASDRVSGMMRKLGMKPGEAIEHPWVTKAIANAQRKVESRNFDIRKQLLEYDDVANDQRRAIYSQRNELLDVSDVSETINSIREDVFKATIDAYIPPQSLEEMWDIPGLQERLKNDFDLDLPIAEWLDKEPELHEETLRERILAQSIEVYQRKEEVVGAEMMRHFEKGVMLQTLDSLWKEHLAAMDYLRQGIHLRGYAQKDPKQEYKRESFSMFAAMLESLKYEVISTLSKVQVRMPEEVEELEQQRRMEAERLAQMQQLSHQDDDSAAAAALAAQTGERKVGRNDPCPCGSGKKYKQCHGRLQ

| SMILES | Percent Effect [1] [%] | Percent Effect [2] [%] | Percent Effect [3] [%] | Percent Effect [4] [%] | Percent Effect (Trypanosoma cruzi) [%] | Percent Effect [5] [%] | Percent Effect [6] [%] | Percent Effect (Homo sapiens) [%] | Percent Effect [7] [%] | Percent Effect [8] [%] | Percent Effect [9] [%] |
| --- | --- | --- | --- | --- | --- | --- | --- | --- | --- | --- | --- |
| Cc1cc(C(=O)NCc2ccccn2)no1 | 0.824 | 2.7 | -14.1 | -0.919 | 2.92 | -3.21 | 6.49 | 7.17 | 3.45 | -63 | 0.179 |
| CC(C(=O)NCc1ccnc(N2CCCC2)c1)n1cncn1 (stereo unspecified) | -3.9 | 15.8 | -4.58 | -5.93 | -5.45 | 3.45 | 7.18 | 26.8 | 3.43 | 0 | -11.3 |
| CCCNC(=O)c1ccc(NC(=O)c2cccc(OCC)c2)cc1 | 1.49 | -5.41 | 0.466 | -0.164 | -1.16 | 0.952 | 7.07 | 3.02 | 0.529 | 2.44 | 2.44 |
| O=C(CN1CCNCC1)N1CC[C@@H](c2ccc3ccccc3c2)[C@H](O)C1 | -0.963 | 8 | -4.87 | 12.2 | 0.876 | 2.08 | 14.7 | 10.1 | 7.1 | 13.6 | -3.45 |
| CS(=O)(=O)c1snnc1C1CCN(Cc2ccncc2)CC1 | -6.59 | 4.05 | 2.28 | -0.45 | -3.75 | -2.09 | 9.83 | 23.2 | 0 | 1.3 | 5.8 |
| N#Cc1cn(C2CC2)c(=O)n(CC(O)c2ccccc2F)c1=O (stereo unspecified) | -3.42 | 21.1 | -2.46 | 7.51 | 6.58 | -1.15 | 10.7 | 0.878 | 6.37 | 19.5 | -13.4 |
| CN(C)C(CNC(=O)c1cc2c([nH]c1=O)CCCC2=O)c1ccsc1 (stereo unspecified) | -5.23 | 16.2 | -3.65 | 17.4 | 4.55 | -0.554 | 2.51 | 1.27 | 5.94 | 18.3 | 45 |
| O=C(NC1CC1)[C@H]1C[C@@H]2CCN(CCc3ccccc3)C[C@H]2O1 | 2.18 | 10.7 | 9.4 | -8.83 | -7.28 | 2.56 | 4.85 | 4.51 | 1.06 | 11.5 | -2.58 |
| Cc1cc(CNC2CCCN(c3cccnn3)C2)no1 (stereo unspecified) | -0.548 | -2.6 | -12.2 | 5.49 | 0.885 | -5.52 | 15.5 | 18.9 | 5.38 | 13.6 | -2.81 |
| CCN(CC)C(=O)c1nnn(Cc2ccccc2)c1OC | -6.72 | -1.33 | 3.11 | 2.1 | -4.52 | -4.05 | 8.32 | -11.4 | 6.35 | 5.13 | -1.8 |
| CCC1CN(CCNC(C)=O)CCN1CCOC (stereo unspecified) | -0.705 | 16.2 | -10.5 | -8.99 | -2.74 | -4.81 | 18.2 | 5.73 | 7.39 | 13.6 | -5.61 |
| CC(C)(C(=O)NCC1CC1)c1ccccc1F | -8.21 | 4.17 | -4.88 | 2.97 | -4.18 | 0.442 | 15.6 | -2.36 | 2.1 | 2.56 | -3.44 |
| Cc1ccc(C)c(-n2ccc3nc(N4CCCC4)ncc3c2=O)c1 | -0.118 | -6.67 | 21.7 | 3.47 | -2.16 | -6.16 | -2.96 | -1.59 | 3.17 | -5.13 | -0.262 |
| Fc1ccccc1CN1C[C@@H](OCc2ccncc2)[C@H]2OCCC[C@H]21 | -4.8 | 10.4 | 6.84 | 10.2 | 4.62 | -13.8 | 5.49 | 6.56 | 7.53 | 16.1 | -1.04 |
| CS(=O)(=O)NCc1nnc2n1CCN(Cc1cccs1)C2 | -3.62 | 2.7 | 7.63 | -1.91 | 0.684 | -3.5 | 13.5 | 6.95 | 5.41 | 12.8 | 3.73 |
| O=C(NC1(c2nnn(CCO)n2)CCCC1)c1ccccc1 | -3.12 | 8 | -5.64 | 17.4 | 3.41 | 17.7 | 1.57 | -6.59 | 6.01 | 16.1 | -4.4 |
| Cc1nn(C)cc1CN(C)Cc1cc2c(cc1OC(F)F)OCO2 | -4.54 | 0 | -4.17 | -1.2 | 1.07 | -0.744 | -3.18 | -8.11 | -1.07 | 3.7 | -3.28 |
| CCc1nc(C2CCCN(C(=O)c3cn(C)nc3C)C2)no1 (stereo unspecified) | -2.94 | 5.41 | -8.22 | 13.8 | 7.89 | 0.185 | 5.57 | 9 | 3.96 | 13.4 | 65.5 |
| CCN(Cc1ccc2c(c1)OCCO2)C(=O)NC(C)Cn1ccnc1 (stereo unspecified) | -0.244 | 23.4 | -1.99 | -9.3 | -9.74 | 3.56 | 10.8 | 19.8 | 3.88 | 9.76 | -7.71 |
| CN(C)S(=O)(=O)c1ccc(CN2CCCC2c2ccc[nH]2)o1 (stereo unspecified) | -6.1 | -13.2 | -1.76 | -2.17 | -2.52 | -0.719 | -2.79 | -1.99 | 4.43 | -6.17 | 5.79 |
| CC(C)c1nc(CN2CCN(CC3CCCO3)CC2)cs1 (stereo unspecified) | 1.19 | 10.4 | -7.85 | -14 | -1.47 | 6.95 | 14.8 | 17.1 | 4.76 | 9.41 | -15.6 |

Source: ChEMBL document CHEMBL3988442, “University of Dundee, Small-Polar-MMV Screening Library” (2021)
